# An excerpt weighted towards active compounds, which were near 19% of everything screened.
# HT1080NT lethal: qHTS for induction of synthetic lethality in tumor cells producing 2HG: qHTS for the HT-1080-NT fibrosarcoma cell line. HT-1080-NT fibrosarcoma viability, CellTiter-Glo ATP luminescence, 48 h. Potency, µM (series often up to 46.1 µM), hits mostly cytotoxic. AID 686970, 2013. 360,000 compounds, 1.6% hits;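 note: NT is the 2HG producing partner of a matched IDH1 knockdown line; nearly all actives have a fitted effect of over 55% in size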
#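 750 cells/well, RPMI + 5% FBS; 2 h settle, compound pin-transfer, 48 h at 37 degrees C. CellTiter-Glo 10 min RT, luminescence. Normalized to DMSO and media-only wells.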
# HT1080 IDH1KD tx: qHTS for induction of synthetic lethality in tumor cells producing 2HG: qHTS for the HT-1080-IDH1KD cell line. HT-1080 IDH1 knockdown viability, ATP luminescence, 48 h. Potency, µM (highest dose often 46.1 µM), hits mostly cytotoxic. 360,000 compounds, 2% hits. AID 686971, 2013
#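 In this qHTS, HT-1080 cells depleted of IDH1 are exposed for 48 h at 37 °C to compound titrations. Toxicity is scored from CellTiter-Glo luminescence, with DMSO as full viability and medium alone as none.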
# TDP1 cell noCPT: qHTS for Inhibitors of human tyrosyl-DNA phosphodiesterase 1 (TDP1): qHTS in cells in absence of CPT | AID 686978, 2013 | 420,000 compounds, 15% hits | DT40 Tdp1-/- hTDP1 cells, no CPT, ATP luminescence, 48 h | Potency, µM (top dose mostly 46.2 µM), hits mostly inhibitors; note: nearly all actives have a fitted effect of over 55% in size
#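 Luminescent ATP content (CellTiter-Glo) served as the growth readout. Knockout chicken DT40 cells expressing human TDP1 were exposed to compounds without camptothecin for a minimum 48 hr at 37 °C.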
# uPA surface inh: qHTS for Inhibitors of Cell Surface uPA Generation | cell surface uPA generation assay, qHTS | Potency, µM (titrated, usually from 38.3 µM), actives largely listed as inhibitors | 330,000 compounds, 0.31% hits; active = well fitted inhibition curve with a large enough effect; inconclusive = small, poorly fitted or top-dose-only effect; inactive = no such curve, though single readings can be large or run the other way; tested in mouse RAW 264.7 cells; note: nearly all actives have a fitted effect of over 55% in size
# IL1B secr inh: qHTS for Inhibitors of Inflammasome Signaling: IL-1-beta AlphaLISA Primary Screen | 360,000 compounds, 4.7% hits | activity change, % at 57.5 µM | THP-1 LPS/ATP IL-1B secretion, AlphaLISA, 16 h; hits give low values; in the data active = activity change below about -50%; inconclusive = mostly about -30% to -49%
#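 Secreted IL-1B measured by AlphaLISA bead assay after 16 h compound exposure of THP-1 cells; compounds (final up to 57.5 uM) added 1 h before LPS (250 ng/mL) and ATP (1.25 mM) stimulation; lower signal means less secretion.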
# DT40 TDP1 CPT: qHTS for Inhibitors of human tyrosyl-DNA phosphodiesterase 1 (TDP1): qHTS in cells in presence of CPT; chicken DT40 Tdp1-/-;hTDP1 cells + 20 nM CPT, ATP luminescence, 48 h; Potency, µM (titrated, usually from 46.2 µM), hits mostly inhibitors; 420,000 compounds, 12% hits; AID 686979, 2013; note: nearly all actives have a fitted effect of over 55% in size
#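 Cell growth measured by CellTiter-Glo luminescence after a minimum 48 h, 37 C compound exposure with 20 nM CPT in Tdp1-knockout DT40 cells stably expressing hTDP1, seeded 400/well; qHTS titration format.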
# A number is an active result; - = inactive; ? = inconclusive; . = no result shown; ! = not confirmed by another sample; [ ] = another dose, or the depositor's remark. Unless noted, calls come from the whole dose curve; as a rule, active = well fitted curve in the direction sought with a large enough effect; inconclusive = small, poorly fitted or top-dose-only effect, or another doubt; inactive = no such curve, though single readings can be large; an effect the other way counts as inactive or inconclusive.
SMILES,HT1080NT lethal,HT1080 IDH1KD tx,TDP1 cell noCPT,uPA surface inh,IL1B secr inh,DT40 TDP1 CPT
Cc1ccc(N2CC(C(=O)Nc3nnc(SCC(=O)N4CCOCC4)s3)CC2=O)cc1 (configuration not stated),-,-,-,-,-,-
Cc1ccc(CNC(=O)CSCc2ccccc2C)cc1,.,.,-,.,.,?
O=C(CN(c1ccccc1)S(=O)(=O)c1ccccc1)Nc1ccc(F)cc1,-,-,-,-,-,?
COc1ccc(CNc2ncncc2-c2ccc3c(c2)OCO3)c(OC)c1,.,.,?,.,.,-
CCOC(=O)c1cc(-c2ccc(OC)cc2)n(CCC(=O)Nc2cccc(C)c2C)c1C,.,.,?,.,.,-
COCCCNC(NC(=O)c1ccc(Cl)cc1)C(Cl)(Cl)Cl (configuration not stated),-,-,16.4µM,-,-,?
CC(C)CC1C(=O)N(Cc2cn(CCC3OCCO3)nn2)CCS(=O)(=O)N1Cc1ccc(-c2cccc(CO)c2)cc1 (configuration not stated),-,-,23µM,.,-,?
CCOC(=O)[C@]12CCC=C1N(Cc1cccc3ccccc13)C(=O)[C@H](CC(=O)NCC13CC4CC(CC(C4)C1)C3)C2,-,-,?,.,-,21µM
COc1ccc(OC)c(C(C[N+](=O)[O-])c2c(C)cc3ccccn23)c1 (configuration not stated),23µM,18µM,2.9µM,-,-,2.1µM
Cc1ccc(S(=O)(=O)NCC(=O)NCC(=O)N(C)Cc2ccc3ccccc3c2)cc1C,?,-,-,-,-52.0,?
Nc1nc2ccccc2n1/N=C/c1ccc([N+](=O)[O-])s1,-,?,2.9µM,-,-,2.1µM
CCOc1ccccc1CNS(=O)(=O)c1ccc2c(c1)C(C)(C)C(=O)N2C,-,-,23µM!,-,-,?
COc1cc(CCNc2ccc3nnc(-c4ccccc4)n3n2)cc(OC)c1OC,-,-,10µM,-,-,16µM
O=C(COc1ccc(F)cc1Cl)Nc1cc(S(=O)(=O)N2CCOCC2)ccc1N1CCCCC1,-,-,?,-,-51.4,?
CN(C)c1ccc(C(CNC(=O)c2c(F)cccc2Cl)N2CCOCC2)cc1 (configuration not stated),.,.,-,.,.,-
O=C(NNC(=O)c1ccccc1OCc1ccccc1)c1ccccc1O,-,?,3.7µM,-,-,5.8µM
COc1ccc(N2CCN(C(CNC(=O)C(=O)NCc3ccc(C)cc3)c3cccnc3)CC2)cc1 (configuration not stated),.,.,7.3µM,.,.,8.2µM
CC(=O)Oc1ccccc1N(C(C)=O)S(=O)(=O)c1ccc2ccccc2c1,-,-,-,-,-,-
O=C(NC1CCCCC1)N(CCN1CCOCC1)Cc1cc2cc3c(cc2[nH]c1=O)OCCO3,-,-,?,.,-,13µM
O=C1c2cc(O)c(O)cc2S(=O)(=O)C1c1ccccc1 (configuration not stated),-,-,-,-,-,-
COc1ccc(N2C(=O)CCSC23C(=O)N(Cc2ccc(F)cc2)c2ccccc23)cc1Cl (configuration not stated),.,.,8.2µM,.,.,9.2µM
CC(C)N(Cc1cn[nH]c1-c1ccc(-c2ccccc2)cc1)Cc1nccn1C,14.6µM,20.6µM,?,-,-73.5,?
CN(C)c1ccc(CNC(=O)c2ccccc2NC(=O)c2nsc3ccccc23)cc1,.,.,13µM,.,.,16.4µM
Cc1ccc(CNS(=O)(=O)c2cc(Br)cc3c2N(C(=O)C2CC2)CC3)cc1,.,.,-,.,.,-
CCCNC(=O)C1CCC(Cn2c(=O)c3sccc3n(CC(=O)N3CCCC(C)C3)c2=O)CC1 (configuration not stated),.,.,-,.,.,-
SMILES,HT1080NT lethal,HT1080 IDH1KD tx,TDP1 cell noCPT,uPA surface inh,IL1B secr inh,DT40 TDP1 CPT
OC(CN1CCCCC1)Cn1c2ccccc2c2ccccc21 (configuration not stated),-,-,-,-,?,-
COc1ccc(CNc2nc3ccccc3n2C)c(OC)c1,-,-,16.4µM,-,?,?
CCCn1c(NCc2ccccn2)nc2ccccc21,-,-,-,-,-,-
NC(=O)CSc1nc2cc3c(cc2c(=O)n1CCCCCC(=O)NCc1ccc2c(c1)OCO2)OCO3,.,.,-,.,.,-
COc1ccc(CCNC(=O)c2cc(-c3ccc(C)c(C)c3)nc3ccccc23)cc1OC,.,.,-,.,.,10.3µM
CC(=O)c1cccc(Nc2nc(-c3cccc([N+](=O)[O-])c3)cs2)c1,-,?,?,-,-,?
CCOc1cc(/C=C/C(=O)O)ccc1OCc1ccccc1,-,-,-,-,-,-
CCOc1ccc(Nc2nc(N(C)c3ccccc3)nc(N)c2[N+](=O)[O-])cc1,-,-,-,-,-,-
CC1=C(C(=O)Nc2ccc(Cl)cc2)C(c2ccccc2F)n2nc(SCc3cccc(Cl)c3)nc2N1 (configuration not stated),.,.,23.1µM,.,.,?
COc1ccc(OCc2ccc(-c3nc(C#N)c(N4CCCCC4)o3)o2)cc1,.,.,?,.,.,-
COc1ccc(-c2nn(-c3ccccc3)cc2C(=O)O)cc1OC,-,-[9.24 µM],-,-,-,-
COc1ccc(-c2nn(CC(=O)NCc3ccccc3)c3c2cnc2ccc(F)cc23)cc1,.,.,-,.,.,-
COc1cccc(-c2cnc(C(O)c3ccc(Cl)cc3C)[nH]2)c1 (configuration not stated),-,-,16µM,.,-,23µM
CCOC(=O)c1cnc(-n2cc(C)cn2)nc1Nc1ccccc1OCC,-,-,6.51µM,-,-,10.3µM
CC1=CC(=O)C=C(C)C1=NOS(=O)(=O)c1ccccc1,?,20.6µM,2.06µM,-,-117.8,1.3µM
CC(CNC(=O)C1CCN(S(=O)(=O)c2ccc3c(ccn3C)c2)CC1)c1ccccc1 (configuration not stated),.,.,-,.,.,-
CCN(Cc1ccccc1)c1ccc(/C=N/NS(=O)(=O)c2ccc(C)c([N+](=O)[O-])c2)cc1,-,-,23.1µM,-,-,?
CCOC(=O)CC1Sc2ccccc2NC1=O (configuration not stated),-,-,-,.,-,-

# From PubChem
